Experimental findings from PubChem BioAssay are described below.

Records with an inconclusive call do not appear. The source made the active and inactive calls. Unless noted, no stated cut-off is given here; in the data, active means inhibition above about 80%; inactive means the rest.

Test [1] can be described thus: viability loss in pontine glioma line – cell-based, SU-DIPG-XVII, MIPE5.0, CellTiter-Glo, qHTS, dose response (AID 1347060; cut-off not given, nearly all actives have AC50 up to about 26 µM). The note with it: CellTiter-Glo ATP luminescence. For orientation: ATP-based viability assays read luminescence as a measure of living cells.
Test [2] can be described thus: growth inhibition of DIPG cells – cell-based, MIPE5.0 library, qHTS (AID 1347068; cut-off not given, nearly all actives have IC50 up to about 30 µM). The settings on record: SU-DIPG-XXV viability. For orientation: In qHTS, concentration-response curves come from the screen itself.
Test [3] in a line: JHH-DIPG-1 glioma cell viability, MIPE5.0 library, CellTiter-Glo luminescence, qHTS (AID 1347067; cut-off not given, nearly all actives have AC50 up to about 26 µM;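 further: cells exposed to compound for 48 hours before readout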). The note with it: JHH-DIPG-1 glioma viability, CellTiter-Glo ATP luminescence.
Test [4] is described as follows: viability loss with induced miR-34 in A549 – imaging, A549 dox-inducible miR-34, nuclei and caspase counts, primary screen (AID 1347080;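 active means compounds whose cell count with miR-34 switched on is under 0.7 times the count with it off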). The settings on record: A549 miR-34 inducible, Hoechst nuclei count, 48 h.
Test [5] is described as follows: compounds altering HSF1 focus formation in cells – imaging, Selleck Cancer Library (AID 1347162; in the data active means plate-normalised HSF1 focus index below about 0.46). The settings on record: human cells, HSF1 nuclear foci imaging, at 10 µM; SSMD: measured here: HSF1 foci SSMD mean; cell count: measured here: cell number; plate-normalised HSF1 focus index: stronger effect = lower value.
Test [6] can be described thus: MELAS cybrid and Rieske KO viability enhancers – cell-based, MELAS cybrids, Rieske KO mouse fibroblasts, CellTiter-Glo, primary screen (AID 1508586;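 active means mean z-score across replicates of 1.96 or higher in either the MELAS or the Rieske mutant cell line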;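 further: z relative to plate mean and SD of compound and empty wells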). The settings on record: low glucose.
The nature of test [7]: growth inhibition, single agent or in combination, cell-based, chromothripsis tumors, cisplatin or BGB combos (AID 1671449).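 Further: cells exposed for 96 hours; 0% = vehicle DMSO and 100% = killing by high DMSO.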 The note with it: LFS_MB_P medulloblastoma cells.
Test [8] is described as follows: growth inhibition, single agent and combos, cell-based, chromothripsis tumors, cisplatin or BGB combos (AID 1671450).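 Further: cells exposed to compound for four days; 0% = vehicle DMSO and 100% = cell killing by high DMSO.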 The note with it: HDN33 neuroblastoma cells, stronger effect = higher value.
Test [9] can be described thus: growth inhibition, single agents and combos, ICB984, cell-based, cisplatin or BGB combos, synergistic combos for chromothripsis tumors (AID 1671451; call rule not given here;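 further: cells exposed for 96 hours before readout; 0% = vehicle DMSO and 100% = killing by high DMSO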). The note with it: ICB984 medulloblastoma cells, drug combinations, stronger effect = higher value.
Test [10] can be described thus: growth inhibition, single agents and combos, LFS_MB_1R, cell-based, cisplatin or BGB combos, synergistic combos for chromothripsis tumors (AID 1671452).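 Further: cells exposed for 96 hours before readout.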 The note with it: LFS_MB_1R medulloblastoma cells, stronger effect = higher value.
Test [11] in a line: growth inhibition, single agents and combos, HTB85, cell-based, BGB or cisplatin IC20 combos, synergistic combos for chromothripsis tumors (AID 1671453).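 Further: cells exposed for 96 hours before readout; 0% = vehicle DMSO and 100% = high DMSO killing control.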 The settings on record: HTB85 osteosarcoma cells, drug combinations, stronger effect = higher value.
Test [12] in a line: growth inhibition, single agents and combos, CRL2098, cell-based, BGB or cisplatin IC20 combos, synergistic combos for chromothripsis tumors (AID 1671454).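 Further: cells exposed for 96 h before readout; 0% = vehicle DMSO and 100% = killing by high DMSO.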 The settings on record: CRL2098 osteosarcoma cells, drug combinations, stronger effect = higher value.
A short description of test [13]: growth inhibition, single agents and combos, HD-MB03, cell-based, BGB or cisplatin IC20 combos, synergistic combos for chromothripsis tumors (AID 1671455; in the data active means inhibition above about 83%;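 further: 0% = vehicle DMSO and 100% = high DMSO as cytotoxic control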). The settings on record: HD-MB03 medulloblastoma cells, stronger effect = higher value.
A short description of test [14]: growth inhibition, single agents and combos, UWB1.289, cell-based, BGB or cisplatin combos, synergistic combos for chromothripsis tumors (AID 1671456).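 Further: cells exposed to compound for four days; 0% = vehicle DMSO and 100% = killing by high DMSO.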 The settings on record: UWB1.289 ovarian carcinoma cells, stronger effect = higher value.
Test [15] in a line: growth inhibition, single agents and combos, LFS_MB_2R, cell-based, cisplatin combos, synergistic combos for chromothripsis tumors (AID 1671457).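 Further: cells exposed to compound for four days before readout.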 The note with it: LFS_MB_2R medulloblastoma cells, stronger effect = higher value.
A short description of test [16]: growth inhibition, MDA-MB-436, cell-based, BGB or cisplatin combos, synergistic combos for chromothripsis tumors (AID 1671458; call rule not given here;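 further: cells exposed for 96 hours; 0% = vehicle DMSO and 100% = killing by high DMSO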). The settings on record: MDA-MB-436 breast carcinoma growth inhibition, drug combinations, stronger effect = higher value.
Test [17] in a line: UWB1.289_BRCA1 ovarian cancer growth, cell-based, BGB or cisplatin combinations (AID 1671459). The note with it: UWB1.289 BRCA1 ovarian carcinoma, drug combinations, stronger effect = higher value.
Test [18] in a line: drug combination toxicity in non-malignant astrocytes – cell-based, BGB or cisplatin IC20 combos, cytotoxicity control for chromothriptic childhood tumor combination screen (AID 1671460).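 Further: cells exposed to compounds for 96 hours before viability readout; 0% = vehicle and 100% = killing control.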 The settings on record: Human astrocytes, viability inhibition, drug combinations, at 0.5 µM, stronger effect = higher value.
Test [19] in a line: BT084 cell growth, single and combined drugs, ICGC_MB145, cisplatin and BGB IC40 combos (AID 1671461).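 Further: cells exposed to drugs for 96 hours; 0% = vehicle DMSO and 100% = high DMSO full killing control.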 The settings on record: BT084 medulloblastoma cells, drug combinations, stronger effect = higher value.
Test [20] in a line: RCMB18 cell growth, single agent and combined, cisplatin and BGB IC40 combos (AID 1671462).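 Further: cells exposed to compound for four days.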 The settings on record: RCMB18 medulloblastoma cells, stronger effect = higher value.
The nature of test [21]: CRL1545 cell growth, single agent and combined, cisplatin and BGB IC20 combos (AID 1671464).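 Further: cells exposed to compound for 96 hours before readout; 0% = vehicle DMSO and 100% = high DMSO killing control.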 The settings on record: CRL1545 osteosarcoma cells, stronger effect = higher value.
Where [22] appears, read: measured here: combination with BGB IC40, at 0.05 µM.
[23] abbreviates: measured here: with BGB IC20 combination, at 0.5 µM.
The mark [24] stands for this setting: measured here: with cisplatin IC20 combination, at 0.5 µM.
The mark [25] stands for this setting: measured here: combination with cisplatin, at 0.5 µM.
The mark [26] stands for this setting: measured here: combination with cisplatin, at 5 µM.

Take `Cc1noc2c1-c1ccccc1C(c1ccc(Cl)cc1)=N[C@H]2CC(N)=O`: the result in test [1] and in test [2] was inactive.

`CC[C@H](Nc1ncnc2nc[nH]c12)c1oc2ccccc2c(=O)c1-c1cccc(F)c1`: the compound was called inactive in [1] and in test [2].

As to `CC(C)(c1ccc(OCC(O)CO)cc1)c1ccc(OCC(O)CCl)cc1` (stereo unspecified), the result in test [1], in test [3] and in test [2] was inactive.

Take `Nc1nc(OCc2cc(Br)cs2)c2[nH]cnc2n1`: the result in [1] and in test [2] was inactive. Also, the fold change in [4] (stronger effect = lower value, cell number ratio, induced over uninduced) is 0.799 (inactive); in [4] (measured here: relative caspase fold change +Dox/-Dox) it was 0.415. Further, the cell count is 7150 in [4] (measured here: total cells with miR-34 induction, stronger effect = lower value); 8940 in test [4] (measured here: total cells without miR-34 induction); 6820 in [5]. In [5], this compound showed an SSMD of 3.47. The plate-normalised HSF1 focus index in [5] was 1.21 (inactive). Moreover, the z-score in test [6] (MELAS cybrid survival, CellTiter-Glo 48 h, stronger effect = higher value) is -0.686 (inactive); in test [6] (Rieske KO mouse fibroblast survival, CellTiter-Glo 72 h), -2.22. Moreover, the inhibition in test [7] (at 0.5 µM, stronger effect = higher value) is -8.6% (inactive); in test [7] (measured here: combination with BGB IC20, at 0.005 µM) it was 6.06%; in test [7] (measured here: combination with BGB IC40, at 0.005 µM) it was -17.9%; in [7] (setting [22]), -7.49%; in [7] (measured here: combination with cisplatin, at 0.5 µM, stronger effect = higher value) it was -32.7%; in test [7] (measured here: combination with cisplatin, at 5 µM, stronger effect = higher value) it was 3.43%. The inhibition in test [8] (BGB combo, at 5 µM) is -14.7%; in test [8] (at 0.5 µM), -12.4% (inactive); in [8] (cisplatin combo, at 5 µM) it was -19.8%; in test [8] (setting [23]), -15.1%; in test [8] (setting [24]) it was -16.6%; in test [8] (single agent, at 5 µM), -22.4%. Also, the inhibition in test [9] (BGB IC20 combo, at 0.005 µM) is -4.27%; in [9] (BGB IC40 combo, at 0.005 µM) it was -37.5%; in test [9] (BGB IC40 combo, at 0.05 µM), -11.8%; in test [9] (at 0.5 µM) it was -22.3% (inactive); in test [9] (cisplatin combo, at 0.05 µM), -16.3%; in test [9] (cisplatin combo, at 0.5 µM), -26.5%. Also, the inhibition in test [9] (cisplatin combo, at 5 µM) is -13.8%; in test [9] (measured here: 5 uM single agent, at 5 µM) it was 4.33%; in test [10] (at 0.5 µM) it was -20.5% (inactive); in test [10] (setting [22]), -27%; in [10] (setting [25]), -33.3%; in test [10] (setting [26]) it was -35.3%. Also, the inhibition in test [11] (at 0.5 µM) was -18.8% (inactive); in test [11] (measured here: with BGB IC20, at 0.5 µM), -10.7%; in [11] (measured here: with BGB IC20, at 5 µM) it was -21.3%; in test [11] (measured here: with cisplatin IC20, at 0.5 µM), -23.3%; in test [11] (measured here: with cisplatin IC20, at 5 µM) it was -10.7%; in test [11] (single agent, at 5 µM) it was -17.4%. The inhibition in test [12] (at 0.5 µM) was -32.8% (inactive); in test [12] (measured here: combination with BGB at IC20, at 0.5 µM), -25.4%; in [12] (measured here: combination with cisplatin at IC20, at 0.5 µM), -22.4%; in test [13] (at 0.5 µM), -4.96% (inactive); in test [13] (measured here: combo with BGB at IC20, at 0.5 µM), -7.38%; in test [13] (measured here: combo with cisplatin at IC20, at 0.5 µM), -2.87%. The inhibition in [14] (at 0.5 µM) is 7.84% (inactive); in test [14] (measured here: inhibition with BGB combination, at 0.05 µM), -1.57%; in test [14] (measured here: inhibition with cisplatin combination, at 0.05 µM), -17.8%; in test [15] (at 0.5 µM), 18.8% (inactive); in test [15] (setting [25]), -4.84%; in test [15] (setting [26]), 6.55%. Moreover, the inhibition in [16] (at 0.5 µM) is -3.23% (inactive); in test [16] (measured here: BGB combination, at 0.5 µM), 4.51%; in test [16] (measured here: BGB combination, at 5 µM), 3.71%; in test [16] (measured here: cisplatin combination, at 0.5 µM), -3.58%; in test [16] (measured here: cisplatin combination, at 5 µM), 5.35%; in [17] (BGB combination, concentration series, at 5 µM), -10.7%. Also, the inhibition was -6.34% (inactive) in test [17] (at 0.5 µM); 8.18% in test [17] (cisplatin combination, concentration series, at 5 µM); -4.57% (inactive) in test [18]; 2.71% in test [18] (measured here: combo with BGB IC20); -8.58% in test [18] (measured here: combo with cisplatin IC20); -0.821% (inactive) in test [19] (at 0.5 µM). Also, the inhibition is -10.5% in [19] (cisplatin combination, at 0.5 µM); 2.83% in test [19] (cisplatin combination, at 5 µM); -9.82% in test [19] (measured here: BGB IC40 combination 0.05 uM, at 0.05 µM); 4.08% in test [19] (single agent, at 5 µM); -7.44% (inactive) in [20] (at 0.5 µM); -2.67% in test [20] (cisplatin combo, at 5 µM). The inhibition in test [20] (measured here: BGB IC40 combination, at 0.05 µM) is 1.72%; in test [20] (setting [25]), -25.9%; in [20] (single agent, at 5 µM), -0.712%; in [21] (at 0.5 µM), -8.12% (inactive); in [21] (setting [23]) it was -32.5%; in test [21] (setting [24]) it was 4.06%. In addition, the inhibition in test [21] (single agent, at 0.05 µM) is 5.05%; in [21] (single agent, at 5 µM), -19.6%.

For orientation: inhibition means the relative decrease from the control value, in per cent.
